Compound activity from PubChem.
Pf growth 48h: P. falciparum growth inhibition at 48 hours (one generation); Potency, µM (titrated, usually from 28.7 µM), for the others: top-dose activity change, negative = inhibition, hits mostly inhibitors; AID 504832; P. falciparum luciferase growth in erythrocytes, 48 h; hit rate 5.9% among 310,000
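Growth was read as firefly luciferase luminescence after a 48 h, 37 C, 5% CO2 exposure of compounds to reporter-bearing P. falciparum cultures (0.1% parasitemia, 2% hematocrit final) in Albumax-supplemented RPMI 1640.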
AmpC detergent: AmpC beta-lactamase inhibition with detergent present; P00811; AmpC hydrolysis of nitrocefin, absorbance 480 nm, 0.01% Triton; Potency, µM (series often up to 114 µM), inactives show at the top dose activity change, negative = inhibition, usual class: inhibitors; hit rate 0.041% among 370,000;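 also: 0% = no-compound wells and -100% = no-enzyme wells; nearly all actives have a fitted effect of over 25% in size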
Target sequence (P00811 whole entry, looked up): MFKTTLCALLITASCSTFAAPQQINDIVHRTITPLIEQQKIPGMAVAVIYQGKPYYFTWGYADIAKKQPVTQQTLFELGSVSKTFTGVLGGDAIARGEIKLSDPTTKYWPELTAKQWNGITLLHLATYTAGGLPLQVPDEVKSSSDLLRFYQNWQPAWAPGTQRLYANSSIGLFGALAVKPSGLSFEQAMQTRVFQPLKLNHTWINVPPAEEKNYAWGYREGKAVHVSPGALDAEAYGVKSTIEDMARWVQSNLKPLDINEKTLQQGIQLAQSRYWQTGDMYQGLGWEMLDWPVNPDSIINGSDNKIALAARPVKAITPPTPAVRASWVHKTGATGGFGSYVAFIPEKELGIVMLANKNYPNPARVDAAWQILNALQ
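20 mM phosphate pH 7.0 + 0.01% (detergent screen) or 0.0001% Triton X-100; 5.3 nM AmpC reagent; cpd preinc 15 min RT; nitrocefin (800 uM stock) to start; A480 q20 s × 4 min; Activity was normalised to no-enzyme and no-compound control wells.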
AmpC no deterg: blocks E. coli AmpC beta-lactamase in detergent-free assay; P00811; AmpC nitrocefin hydrolysis, absorbance 480 nm, 0.0001% Triton; Potency, µM (doses to about 57.1 µM), for the others: at the highest dose activity change, negative = inhibition, usual class: inhibitors; hit rate 0.52% among 330,000; AID 485341;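 also: plate controls were no compound for no effect and no enzyme for full effect; nearly all actives have a fitted effect of over 20% in size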
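20 mM phosphate pH 7.0 + 0.01% (detergent screen) or 0.0001% Triton X-100; 5.3 nM AmpC reagent; cpd preinc 15 min RT; nitrocefin (800 uM stock) to start; A480 q20 s × 4 min; Activity was normalised to no-enzyme and no-compound control wells.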
HCV inhibitor: HCV inhibition; Huh7.5.1 HCVcc-Cre infection, luciferase reporter, 44 h; Potency, µM (top dose mostly 41.8 µM), for inactives: at the highest dose activity change, negative = inhibition, usual class: inhibitors; hit rate 3.4% among 340,000
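After 44 h co-culture of compound, cells and HCVcc-Cre (~0.5 moi), substrate is added for 15 min at room temperature and luciferase measured over 15 sec. Cells were seeded at 1,000/well and pre-cultured 4 h.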
Pf growth 96h: P. falciparum growth inhibition at 96 hours; P. falciparum luciferase reporter growth, 96 h; Potency, µM (series often up to 28.7 µM), inactives show at the top dose activity change, negative = inhibition, usual class: inhibitors; hit rate 6.9% among 320,000
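Erythrocytes infected with luciferase-expressing P. falciparum were dispensed at 2% hematocrit and 0.05% parasitemia (final), then incubated with compounds 96 hours at 37 C in 5% CO2. Luminescence after detection reagent addition reported growth.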
AMA1 RON2 block: AMA1-RON2 (P. falciparum) interaction inhibition. Potency, µM (highest dose often 58.2 µM), without a hit: at the highest dose activity change, negative = inhibition, hits mostly inhibitors. AlphaScreen AMA1-biotinylated RON2 peptide binding. AID 720542. hit rate 0.2% among 360,000;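 also: 0% = vehicle wells and -100% = peptide control; nearly all actives have a fitted effect of over 45% in size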
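AMA1 (3D7) with his tag at 25 nM final met compounds first, then biotinylated RON2 peptide at 25 nM; detection used donor plus acceptor beads, 10 µg/mL apiece, read by AlphaScreen after 30 min at room temperature.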
* marks the source's active call; other numbers are inactive results; [ ] = remark or other dose. Only some compounds are listed: those with a hit (about 11% of all), similar ones and a draw of the others. Calls follow the shape of the dose curve; as a rule, active = well fitted curve in the direction sought with a large enough effect; inconclusive = small, poorly fitted or top-dose-only effect, or another doubt; inactive = no such curve, though single readings can be large; an effect the other way counts as inactive or inconclusive. Unless noted, % is scaled to controls: 0 for no effect and ±100 for the full control effect; potency is read from the fitted curve at half-maximal effect.

`CCOC(=O)C1=C(C)N(C2CCCCC2)C(=O)C1` gave Pf growth 48h inconclusive, AmpC detergent -11.4%, AmpC no deterg -5.7%, HCV inhibitor 13.7% and AMA1 RON2 block -4.5%.
Screening COc1ccc(C2(N3CCN(c4cccc(C)c4C)CC3)C(=O)c3ccccc3C2=O)cc1 returned AmpC detergent 15.2%.
For CCN(CC(=O)NCc1ccc(F)cc1)CC(=O)NC1CCCC1 the results were Pf growth 48h 26.8%, AmpC detergent -6.6%, AmpC no deterg -11.7%, HCV inhibitor 0.891µM*, Pf growth 96h 25.4% and AMA1 RON2 block 6.7%.
`Cc1ccc(Nc2ccc(N3CCN(C(=O)c4ccc([N+](=O)[O-])cc4Cl)CC3)nn2)cc1` gave AmpC detergent 1.0%.
COc1ccc(CN(C)C(=O)c2ccc(NC(=O)CC3SC(N4CCCC4)=NC3=O)cc2)c(OC)c1OC (stereo not drawn) was read as Pf growth 48h inconclusive, AmpC detergent -13.7%, AmpC no deterg inconclusive, HCV inhibitor 6.7%[8.37 µM], Pf growth 96h 5.86µM* and AMA1 RON2 block -6.0%.
Screening CC(C)(C)NC(=O)NC(=O)C[n+]1ccc(Cc2ccc([N+](=O)[O-])cc2)cc1 returned Pf growth 48h 9.28µM*, AmpC detergent 0.6%, AmpC no deterg 14.8%, HCV inhibitor 5.7%, Pf growth 96h inconclusive and AMA1 RON2 block -6.7%.
For C=CCN1c2ccccc2[C@]23C[C@@H](C(=O)OC)N(C(=O)C4CCC4)C2=NC(C(=O)OC)=C(C(=O)OC)[C@H]13 the results were Pf growth 48h -7.4%, AmpC detergent -6.1%, AmpC no deterg 152.9%, HCV inhibitor 16.7%, Pf growth 96h 33.6% and AMA1 RON2 block -12.9%.
COc1ccc(NC(=O)C(=O)NCCN2CCN(C(=O)c3ccco3)CC2)cc1 was read as Pf growth 48h 9.6%, AmpC detergent -0.1%, AmpC no deterg 7.2%, HCV inhibitor 24.0%, Pf growth 96h 0.928µM* and AMA1 RON2 block -1.2%.
O=C(Nc1nnc(C2CC2)s1)C1CCCCN1S(=O)(=O)c1ccccc1 (stereo not drawn) was read as Pf growth 48h 13.1µM*, AmpC detergent -8.8%, AmpC no deterg -21.2%, HCV inhibitor -9.3%, Pf growth 96h -9.6% and AMA1 RON2 block 2.4%.
Screening CCN(Cc1ccccc1)C(=O)c1[nH]c2ccc(OC)cc2c1C returned Pf growth 48h 7.9%, AmpC detergent 4.1%, AmpC no deterg -9.8%, HCV inhibitor 1.6%, Pf growth 96h -3.3% and AMA1 RON2 block 7.7%.
Screening O=C(C1CCCN(S(=O)(=O)c2ccc(Br)s2)C1)N1CCN(c2ccccc2F)CC1 (stereo not drawn) returned AmpC detergent 10.6%.
For Cc1nnc(SCc2ccccc2Cl)c2cc3occc3n12 the results were AmpC detergent -6.0%.
For CCc1cccc(NC(=O)c2cc3c(=O)[nH]c4ccccc4c3n2C)c1 the results were AmpC detergent 1.6%.
Screening O=C(Cn1c(=O)n(Cc2ccc3c(c2)OCO3)c(=O)c2oc3ccccc3c21)Nc1ccccc1F returned AmpC detergent 5.7%.
Screening COc1cccc(Nc2nc3ccc(C)cc3nc2-n2nc(C)cc2C)c1 returned AmpC detergent 10.6%.
Cc1cc(NC(=O)CSc2nnc(-c3ccc(S(=O)(=O)N4CCCC4)cc3)n2C)no1 was read as Pf growth 48h inconclusive, AmpC detergent inconclusive, AmpC no deterg 6.1%, HCV inhibitor inconclusive, Pf growth 96h 11.7µM* and AMA1 RON2 block -3.2%.
For O=c1cc(CN2CCN(c3cccc(Cl)c3)CC2)c2cc(O)c(-c3ccccc3)cc2o1 the results were Pf growth 48h 2.08µM*, AmpC detergent inconclusive, AmpC no deterg -41.4%, HCV inhibitor 21.1%, Pf growth 96h inconclusive and AMA1 RON2 block -6.7%.
For Cc1ccc(-n2c3nc(=O)[nH]c(=O)c-3cc3cc([N+](=O)[O-])ccc32)cc1C the results were Pf growth 48h 6.7%, AmpC detergent inconclusive, AmpC no deterg -37.5%, HCV inhibitor 35.5µM*, Pf growth 96h 0.0% and AMA1 RON2 block -1.5%.
`O=c1c2cnn(-c3ccc(F)cc3)c2ncn1Cc1ccccc1` gave Pf growth 48h -8.4%, AmpC detergent -11.6%, AmpC no deterg -10.3%, HCV inhibitor 7.9%, Pf growth 96h 8.28µM* and AMA1 RON2 block 11.2%.
For O=C(CCN1C(=O)/C(=C/c2ccccc2Cl)SC1=S)NCCCN1CCOCC1 the results were Pf growth 48h inconclusive, AmpC detergent 6.0%, AmpC no deterg 168.5%, HCV inhibitor inconclusive, Pf growth 96h 13.1µM* and AMA1 RON2 block 19.1%.
`CCCc1nn2c(=O)cc(COC(=O)c3cccs3)nc2s1` gave AmpC detergent -5.9%.
For COc1ccc(C(=O)NC2CCCc3ccccc32)cc1S(=O)(=O)N1CCOCC1 (stereo not drawn) the results were Pf growth 48h 0.0%, AmpC detergent -0.5%, AmpC no deterg 60.1%, HCV inhibitor inconclusive, Pf growth 96h -29.8% and AMA1 RON2 block -6.3%.
For CCNC(=O)NCCNC(=O)c1cc(OCC(F)(F)F)ccc1OCC(F)(F)F the results were Pf growth 48h 2.94µM*, AmpC detergent -8.7%, AmpC no deterg 88.8%, HCV inhibitor -10.1%, Pf growth 96h 207.1% and AMA1 RON2 block -8.8%.
Cc1cccc(NC(=O)c2cnc3sccn3c2=O)c1C was read as Pf growth 48h 98.9%, AmpC detergent inconclusive, AmpC no deterg 2.82µM*, HCV inhibitor 0.5% and Pf growth 96h -17.7%.
COc1ccc(OC)c2sc(NC(=O)c3ccc(S(=O)(=O)N4CCOCC4)cc3)nc12 was read as Pf growth 48h 15.3%, AmpC detergent inconclusive, AmpC no deterg 7.08µM*, HCV inhibitor -23.0%, Pf growth 96h 24.6% and AMA1 RON2 block -4.3%.
CCOC(=O)c1ccccc1NC(=O)Cn1c(=O)n(-c2cccc(C)c2)c(=O)c2c1c1cc(C)ccc1n2C was read as AmpC detergent -0.7%.
`CCCOc1ccc(CN(C(=O)Cc2coc3ccc(CC)cc23)C2CCS(=O)(=O)C2)cc1` (stereo not drawn) gave AmpC detergent 9.7%.
Cc1ccccc1OCCOC(=O)c1c(-c2ccccc2)noc1C was read as Pf growth 48h 11.7µM*, AmpC detergent -5.9%, AmpC no deterg -36.1%, HCV inhibitor -23.6%, Pf growth 96h inconclusive and AMA1 RON2 block 34.2%.
For CC1(C)Oc2ccc3ccc(=O)oc3c2/C(=C/Nc2ccc(O)cc2)C1=O the results were Pf growth 48h inconclusive, AmpC detergent 12.8%, AmpC no deterg -5.5%, HCV inhibitor inconclusive, Pf growth 96h -13.8% and AMA1 RON2 block -0.4%.
